PfM18AAP inh: PfM18AAP enzyme inhibition | recombinant PfM18AAP, H-Glu-NHMec fluorogenic cleavage | inhibition, % at 7.35 µM | 1.2% of 290,000 active | AID 1822;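 active means inhibition above the campaign mean inhibition over all tested compounds plus 3 SD, cut at about 28% in these data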;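 further: 0% = plate median of test compound wells and 100% = 2 mM ZnCl2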
PfG6PD inh: PfG6PD (Plasmodium falciparum) enzyme inhibition | PfGluPho enzyme, NADPH resazurin-diaphorase fluorescence | 0.78% of 350,000 active | inhibition, % at 20 µM | AID 504690;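 active means inhibition reaching at least a set limit at 20 µM in the primary screen, cut at about 59% in these data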;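 further: 0% = DMSO wells with substrate and 100% = DMSO wells lacking glucose-6-phosphate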
ALR H2O2 inh: inhibitors of human sulfhydryl oxidase ALR | 3.8% of 290,000 active | purified ALR, DTT oxidation, H2O2 HRP-luminol luminescence | P55789 | inhibition, % (test concentration not listed);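 active means mean replicate inhibition above about 79%, with every replicate also reaching it, limit read from the data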
Target sequence (P55789 whole entry, looked up): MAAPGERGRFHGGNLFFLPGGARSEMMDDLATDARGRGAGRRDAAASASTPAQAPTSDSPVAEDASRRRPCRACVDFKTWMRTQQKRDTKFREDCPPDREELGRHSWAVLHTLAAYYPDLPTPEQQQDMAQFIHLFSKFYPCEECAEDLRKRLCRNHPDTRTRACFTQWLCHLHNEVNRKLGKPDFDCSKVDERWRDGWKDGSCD
PHOSPHO1 block: inhibitors of human PHOSPHO1 phosphatase; Q8TCT1; recombinant PHOSPHO1, absorbance phosphatase assay; inhibition, % at 13.3 µM; 1.1% of 290,000 active; in the data active means inhibition above about 60%
Target sequence (Q8TCT1 whole entry, looked up): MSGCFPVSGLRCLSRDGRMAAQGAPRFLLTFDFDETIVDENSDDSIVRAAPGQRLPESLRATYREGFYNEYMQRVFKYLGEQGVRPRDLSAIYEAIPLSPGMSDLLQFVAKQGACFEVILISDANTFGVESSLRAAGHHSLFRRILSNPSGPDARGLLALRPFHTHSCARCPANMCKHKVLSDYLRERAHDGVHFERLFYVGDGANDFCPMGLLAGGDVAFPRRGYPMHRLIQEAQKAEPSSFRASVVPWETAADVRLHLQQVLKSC
H9c2 protect: protects H9c2 cardiomyocytes from peroxide injury; H2O2 injury protection, ATPLite, 2 h; protection from H2O2 cell death, % at 20 µM; 0.63% of 360,000 active;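 active means compounds giving at least 50% protection of heart cells from peroxide-induced death in the single-dose screen, raw or plate-pattern-corrected value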;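 further: 0% = DMSO wells with peroxide and 100% = DMSO wells without peroxide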
* = called active by the depositor; . = not tested or not shown. Only some compounds are listed: those with a hit (about 5.6% of all), similar ones and a draw of the others.

SMILES	PfM18AAP inh	PfG6PD inh	ALR H2O2 inh	PHOSPHO1 block	H9c2 protect
CCCC(=O)C1=C(N(C)c2ccccc2)CC(C)(C)CC1=O	2	-11	-1	.	-1
O=C(Nc1ncnc2sc3c(c12)CCCCC3)c1ccco1	-10	6	97*	-7	20
CCN1CCCc2cc(CN(CCN3CCOCC3)C(=O)Nc3ccc(C)c(C)c3)ccc21	15	14	99*	20	0
CCOC(=O)Cc1cnc(NC(=O)CSc2nc(C(C)C)cc(=O)[nH]2)s1	14	-17	68	-16	0
CC1=C(C)C(=O)C(N2CCOCC2)=CC1=O	6	53	.	11	-15
O=c1cc(-c2ccccc2)[nH]c2[nH]n(-c3ccccc3)c(=O)c12	-5	-3	99*	14	0
c1ccc2c(CSCCc3ccncc3)cccc2c1	-1	6	100*	16	-20
CC(C)COc1ccc(C(=O)Nc2sc3c(c2C(=O)O)CC(C)(C)OC3)cc1	0	-9	-3	-1	-6
COc1ccc(NS(=O)(=O)c2ccc(N3CCCC3)c(N)c2)cc1	8	-7	92*	32	-18
CN1CCN(NC(=S)Nc2ccccc2)CC1	0	-1	-4	-1	2
O=C(CN1CCCCC1)Nc1ccccc1	2	-16	.	11	0
COc1ccc2cc(C(=O)C3CCCN(Cc4cnc(N5CCOCC5)s4)C3)ccc2c1 (stereo unspecified)	-6	18	-34	60*	-4
Cn1c(=O)c2c(nc(NCc3cccnc3)n2Cc2cccc(C(F)(F)F)c2)n(C)c1=O	1	-13	22	-13	73*
CC(C)c1ccc(S(=O)(=O)/N=C2/C=C(Sc3ncn[nH]3)C(=O)c3ccccc32)cc1	31*	104*	-64	6	-21
O=C(NCc1ccccc1)c1nncc(-c2ccccc2)n1	.	13	3	.	25
O=C(Nc1cccc(-c2cnc3ccccc3n2)c1)C1CC(=O)N(c2ccccc2)C1 (stereo unspecified)	-6	2	11	32	33
Cc1ccsc1/C=N/Nc1nc(Cl)c(Cl)cc1Cl	19	5	6	38	1
Cc1csc(C)[n+]1CC(=O)c1ccccc1	-7	-9	-18	24	-2
CCc1ccccc1Oc1nc(NC(C)C)nc2ccsc12	.	.	.	.	-10
O=C(COC(=O)c1ccc([N+](=O)[O-])o1)NCc1ccc2c(c1)OCO2	.	28	.	.	37
O=S1c2ccccc2Nc2ccccc21	.	3	87*	.	-3
[O-]/[N+](=C\c1ccncc1)c1ccc(Br)cc1	-2	91*	29	-12	-5
O=C(CSC1CC(=O)N(CCc2ccccc2)C1=O)Nc1ccc(Br)cc1 (stereo unspecified)	9	-1	21	-7	-20
CCOC(=O)N1CCN(C(=O)c2ccc3c(SCC(=O)O)c4c(nc3c2)CCC4)CC1	2	11	80*	9	7
CC(=O)NCCCc1nc2ccccc2n1Cc1cc(C)ccc1C	2	-6	-3	64*	0
SMILES	PfM18AAP inh	PfG6PD inh	ALR H2O2 inh	PHOSPHO1 block	H9c2 protect
C=CC(=O)N1C/C(=C/c2ccccc2)C(=O)/C(=C\c2ccccc2)C1	.	33	.	.	-16
Cc1ccc(S(=O)(=O)N2CC3(O)CN(C(=O)OC(C)C)N(C(=O)OC(C)C)CC3(OC(=O)NCC3CCCCC3)C2)cc1 (stereo unspecified)	.	19	.	.	-10
Cc1ccc2[nH]c(=O)c(CN(Cc3ccco3)S(=O)(=O)c3c(C)ccc4nsnc34)cc2c1	-3	6	4	-57	50*
O=C(NNC1=C(C(=O)C(F)(F)F)CCC1)c1ccccc1O	27	-6	87*	20	20
O=C(O)c1cccc(S(=O)(=O)Nc2ccc([N+](=O)[O-])cc2O)c1	0	-25	.	24	6
CC1CN(c2oc(-c3ccco3)nc2S(=O)(=O)c2ccccc2)CC(C)O1 (stereo unspecified)	1	9	-1	76*	2
COc1ccc(C2C(C(=O)NCc3ccccn3)CCC(=O)N2c2cc(OC)c(OC)c(OC)c2)cc1 (stereo unspecified)	-2	-7	-12	52	-3
CCOc1ccccc1NC(=S)Nc1ccccc1F	-3	5	2	-22	7
COc1ccc(C(=O)Nn2cnnc2)cc1	26	-4	-7	6	0
O=C(NCCc1ccccc1Cl)c1ccc2nc3ccccc3c(=O)n2c1	-1	-13	.	-3	58*
O=C1CC(Nc2ccc(N3CCOCC3)cc2)C(=O)N1c1ccccc1F (stereo unspecified)	8	51	99*	-2	4
COCC(=O)c1[nH]c2ccccc2c1C	3	-6	92*	11	-11
COc1ccc(CN(C)C(=O)Cn2cnc3c(NCc4ccccc4)ncnc32)cc1OC	.	-9	.	.	-2
O=C(N/N=C/c1coc2ccccc2c1=O)c1cccc([N+](=O)[O-])c1	16	-3	2	13	-2
COC(CNC(=O)CSCc1nc(-c2ccc(SC)cc2)oc1C)OC	-4	-10	99*	-10	-3
CN(C)CCCCOc1ccccc1-c1ccccc1	29*	-16	9	3	1
COc1ccccc1NS(=O)(=O)c1cccc(C(=O)N/N=C2\CC(=O)CC(C)(C)C2)c1	9	-15	92*	3	8
NC(=O)COc1ccccc1C(=O)O	5	2	87*	37	5
CCCOC(=O)Nc1ccc(N2CCCCC2)cc1	-26	18	97*	26	-14
CCOC(=O)C1CCCN(S(=O)(=O)c2ccc(Cl)nc2)C1 (stereo unspecified)	.	3	2	.	1
CCCS(=O)(=O)NC(=O)C1(C)CCN(C(=O)c2ccccc2OC)C1 (stereo unspecified)	.	.	.	.	1
CCOc1ccc(-n2cc(-c3ccccc3)c3c(N4CCOCC4)ncnc32)cc1	0	-9	-6	35	63*
O=C(O)CC1c2ccccc2C=Cc2ccccc21	.	0	-3	.	7
CCC(CC)C(=O)Nc1cc(C)c2c(=O)oc3ccccc3c2n1	.	17	3	15	71*
O=C(CCCc1c[nH]c2ccccc12)NCC1COc2ccccc2O1 (stereo unspecified)	-12	9	98*	-28	-1
SMILES	PfM18AAP inh	PfG6PD inh	ALR H2O2 inh	PHOSPHO1 block	H9c2 protect
CCC(=O)OC1(C)C(=O)C2=COC(c3ccc(OC)cc3)=CC2=C(Br)C1=O (stereo unspecified)	.	26	-2	26	2
COc1ccc(-c2cn(-c3ccc(C)c(Cl)c3)c(=S)[nH]2)cc1OC	22	21	.	-77	-14
CCOc1ccc(N2CC(C(=O)NCCc3ccc(F)cc3)CC2=O)cc1 (stereo unspecified)	-4	-7	.	-24	-1
CCCN(CC1CC1)C(=S)NC(=O)c1cc(Br)ccc1Cl	.	-5	.	.	13
COc1cc(OC)c(OC)cc1/C=N/NC(=S)NCCN1CCOCC1	-7	-12	6	12	1
Cc1ccc(NC(=S)Nc2ccc3nc(-c4ccccn4)c(-c4ccccn4)nc3c2)cc1C	11	97*	-19	-12	33

Screening results deposited in PubChem by several laboratories.
